# Experimental data from PubChem BioAssay AID1463 (National Center for Advancing Translational Sciences (NCATS), 2008).
# In all, about 280,000 compounds went through this assay and about 2,600 (0.93%) were called active. Another 8% or so got no clear call; they are omitted. What follows is part of a selection rich in actives, with near analogues and random picks from the rest. Unmarked numbers belong to inactive results. Calls follow the shape of the dose curve; as a rule, active = well fitted curve in the direction sought with a large enough effect; inconclusive = small, poorly fitted or top-dose-only effect; inactive = flat fitted curve, though single readings scatter.
# Assay: Counterscreen qHTS for Inhibitors of Tau Fibril Formation, Fluorescence Polarization; also: nearly all actives have a fitted effect of over 55% in size
# Details: tau K18 P301L Alexa594 fluorescence, heparin fibrillization; series mostly up to 57.7 µM; activity change, negative = decrease: at the top concentration
# Procedure, shortened: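 Human tau K18 P301L (15 uM unlabeled, 0.24 uM Alexa 594-labeled) in 100 mM sodium acetate pH 7 with 20 uM heparin, 6 hr at 37 C. ThT 30 uM added, 1 hr ambient; Alexa 594 FP and total fluorescence read at 555/632 nm.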
# % is scaled to controls: 0 for no effect and ±100 for the full control effect; potency is read from the fitted curve at half-maximal effect; tags tell the direction and shape of the fitted curve or compound fluorescence and quenching.
SMILES,"activity change, negative = decrease",Potency
COc1ccc(Nc2ncnc3sc(-c4ccccc4)cc23)c(OC)c1,–,14.1 µM [quencher] (active)
CCOc1ccccc1C(=O)NCc1ccc2c(c1)CCN2C(=O)c1ccc(F)cc1,-12.3%,–
COc1ccc(-c2csc(NC(=O)CCCc3cccs3)n2)cc1,-2.65%,–
COc1ccc(/C=N\NC(=O)c2sc(N)nc2C)cc1OC,-14.1%,–
CC1CCN(S(=O)(=O)c2ccc3c(c2)N(CC(=O)NCCc2ccccc2)C(=O)CO3)CC1,-19.9%,–
Cc1ccc(-c2csc(NC(=O)c3cnccn3)n2)cc1C,6.03%,–
CCn1c(CN2CCC(C)CC2)nc2cc(NC(=O)c3ccccc3[N+](=O)[O-])ccc21,-0.8%,–
CCn1c(-c2cc(OC)ccc2OC)csc1=Nc1c(C)n(C)n(-c2ccccc2)c1=O,1.14%,–
CC(C)=CCc1c(O)c(CC=C(C)C)c2occ(-c3ccc(O)cc3)c(=O)c2c1O,–,15.8 µM [quencher] (active)
c1ccc2sc(NN=C3CCCC3)nc2c1,-19.4%,–
Cc1ccc(C(=O)NCCSc2c(C)[nH]c3ccccc23)cc1C,–,12.6 µM [quencher] (active)
CN(c1ccc(OCC(=O)NC2=NCCS2)cc1)S(=O)(=O)c1ccc(F)cc1,-15%,–
Cn1c(CCN2CCCCCC2)nc2cc(NC(=O)Nc3ccccc3)ccc21,–,15.8 µM [quencher] (active)
Cc1ccc(Cl)cc1NC(=O)CCS(=O)(=O)c1ccc(Br)s1,-2.67%,–
O=C(N/N=C/c1c(Cl)[nH]c2ccccc12)c1sc2ccccc2c1Cl,–,10 µM [quencher] (active)
COc1ccc(-n2nnc(-c3nsc(NC(=O)c4ccc(C)c(C)c4)n3)c2C)cc1Cl,-6.33%,–
Fc1ccc(CSc2nc(NCc3ccccc3)c3ccccc3n2)cc1,-11.1%,–
O=C(CSCc1cnn(-c2ccccc2)c1-n1cccc1)NCc1ccc(Cl)cc1,14.4%,–
Oc1ccc(/C=N/Nc2nc(-c3ccccc3F)nc3ccccc23)c(O)c1,–,5.01 µM [quencher] (active)
Cn1c(SCC(=O)N2CCCc3ccccc32)ncc(C(=O)Nc2ccc(F)cc2)c1=O,-19.2%,–
CCOc1ccc2nc(NC(=O)CSc3nc4c(c(=O)n(C)c(=O)n4C)n3CC)sc2c1,0.975%,–
COc1cccc(CC(=O)Nc2ccc(-c3csc(C)n3)cc2)c1,-18.4%,–
O=C1CCN(C(=S)NCCc2ccccc2)CC1,2.95%,–
NS(=O)(=O)c1ccc(NC(=S)NC(=O)c2cccc(Br)c2)cc1,-6.18%,–

SMILES,"activity change, negative = decrease",Potency
O=C(Cn1cc(/C=N/NC(=O)c2cccc(C(F)(F)F)c2)c2ccccc21)Nc1ccc(F)cc1,–,8.91 µM [quencher] (active)
O=C(O)c1cccc(S(=O)(=O)Nc2ccc(O)cc2Sc2nc3ccccc3s2)c1,-11.3%,–
COc1cc(OC)c2c(-c3cccc(-c4cccc(N)c4)c3)cc(=O)oc2c1,–,11.2 µM [quencher] (active)
CCOC(=O)CN1C(C(=O)c2ccccc2)=C(OC(=O)C(C)(C)C)c2ccccc2S1(=O)=O,-7.8%,–
CCOc1ccccc1CNC(=O)c1cnc2c(-c3ccc(OCC)c(OCC)c3)c(C)nn2c1C,-23.8%,–
CCSc1ncnc2c(C#N)c3n(c12)CCCCC3,-3.57%,–
CCOC(=O)c1csc(NC(=O)Nc2cccc(OC)c2)n1,-1.36%,–
CC(=O)N1CCCc2cc(S(=O)(=O)N3CCC(C(=O)NCc4ccc(F)cc4)CC3)ccc21,-8.19%,–
CCOc1ccc(OCC)c(NC(=O)c2c(C)nn(-c3ccccc3)c2-n2cccc2)c1,-22.7%,–
Oc1cc2c(cc1O)CN(C(=S)NCCc1ccc(Cl)cc1)CCC2,–,10 µM [quencher] (active)
O=C(Nc1ccc2oc(-c3ccc4ccccc4c3)nc2c1)c1cccs1,-27.6%,–
Cc1cccc(NC(=S)NCCN(C2CCCCC2)C2CCCC2)c1,-10.1%,–
COc1ccc(/C=N/Nc2nc3ccccc3o2)cc1OC,-22.7%,–
COc1ccc(OC)c(CNC(=O)c2c3c(nc4ccccc24)C(=O)N(C2CCCCC2)C3)c1,5.73%,–
COc1ccc(Cl)cc1N(C)C(=O)c1cc2c(=O)oc3ccc(C)cc3c2s1,-17%,–
COc1ccc2c(C)c(CCC(=O)NCc3ccc(OC)c(OC)c3)c(=O)oc2c1,-23.7%,–
CCC1=Nc2cc(C(=O)NCCCOC(C)C)ccc2Sc2ccc(C)cc21,3.29%,–
CC(C)(C)OC(=O)N1CCC(c2c(C(=O)N3CCc4ccccc4C3)cnn2-c2ccc(F)cc2)CC1,-6.75%,–
CCN1CCN(CCCNC(=O)c2cnn(-c3ccc(C)cc3C)c2C2CCN(C(=O)OC(C)(C)C)CC2)CC1,-19.1%,–
Cc1ccc(C)c(CNC(=O)c2cc3ccccn3n2)c1,-15.9%,–
CCOC(=O)c1ccc(NC(=O)CCS(=O)(=O)c2ccc(C)cc2)cc1,-9.69%,–
COc1ccc2[nH]cc(CCNc3nc(-c4cccc(NS(C)(=O)=O)c4)nc4ccccc34)c2c1,–,28.2 µM [quencher] (active)
Nc1nc(SCc2ccccc2Cl)n[nH]1,-6.77%,–
CNC(=O)c1ccc(NC(=O)c2cccc(C(F)(F)F)c2)cc1,6.68%,–

SMILES,"activity change, negative = decrease",Potency
O=C(O)CCC(=O)NCc1ccc2[nH]c3c(c2c1)CCCC3,-1.4%,–
CN(C)CCCn1c(-c2ccc(Cl)cc2)csc1=Nc1ccccc1,-11.9%,–
COc1ccc(S(=O)(=O)c2cn(C)c3cc(N4CCCCC4)c(F)cc3c2=O)cc1,-3.74%,–
O=C(CC(c1cccs1)N1Cc2ccccc2C1=O)Nc1ccc(F)c(F)c1 (centres undefined),-5.76%,–
NNc1nc2c(Cl)cccc2s1,–,15.8 µM [quencher] (active)
Cc1nc2ccn(Cc3cccnc3)c(=O)c2cc1C(=O)N1CCN(c2ccccc2F)CC1,-0.563%,–
Cc1cccc(Cn2c(CN3CCC(C(=O)NCc4ccccc4Cl)CC3)cc3ccccc32)c1,-1.33%,–
CCc1ccc2nc3sc(C(=O)Nc4nnc(CC)s4)c(N)c3cc2c1,-25.2%,–
CCCc1cc(-c2nc(-c3ccc(C)cc3)cs2)ccn1,-4.64%,–
Cc1cc(C)cc(NC(=O)CSc2nc3nccnc3c(=O)n2CCc2c[nH]c3ccccc23)c1,1.4%,–
Cc1ccccc1NC(=S)NNC(=O)c1cccc(Br)c1,-9.27%,–
O=C(Nc1ccccc1F)C(c1ccccc1)N1Cc2ccccc2C1=O (centres undefined),-6.79%,–
CCc1ccc(NC(=O)c2cc(S(=O)(=O)NC3CCCCCC3)ccc2F)cc1,-23.9%,–
CCc1ccc(CN(Cc2ccco2)C(=O)COc2ccc(Cl)c(C)c2)cc1,-6.86%,–
COc1ccc(Cl)cc1NC(=O)CCN1CCOCC1,15.5%,–
COc1ccc(-c2[nH]ncc2CN(C)Cc2c(C)n[nH]c2C)c(OC)c1,-0.526%,–
CCC(=O)c1ccc(OCC(=O)Nc2ccc3nc(C)sc3c2)cc1,-5.88%,–
Cc1cc(C)c(NC(=O)CN2C(=O)c3cccnc3Oc3ccc(Cl)cc32)c(C)c1,-15.1%,–
CCOc1ccc(CNC(=O)Cn2cc3c(n2)-c2c(oc(C(=O)N4CCCC4)c2C)CC3)cc1,-13.1%,–
COCCNc1ccnc(-c2cccc(NS(C)(=O)=O)c2)n1,-11.8%,–
CCCNC(=O)CCn1nc(-c2ccccc2)c2ccccc2c1=O,-6.14%,–
O=C(Nc1ccncc1)c1cc2ccccc2o1,-8.25%,–
CN1C(=O)C(CC(=O)Nc2ccccc2)S/C1=N/c1nccs1 (centres undefined),-2.38%,–
Cc1cc(C)cc(Nc2ncnc3onc(-c4ccc(F)cc4)c23)c1,-27.8%,–

SMILES,"activity change, negative = decrease",Potency
Cc1cccc(-n2ncc(C(=O)N3CCN(c4ccc(Cl)cc4)CC3)c2C2CCN(C(=O)OC(C)(C)C)CC2)c1,-17.5%,–
COC(=O)c1[nH]c2ccccc2c1NS(=O)(=O)c1ccc(OC)cc1OC,-14.2%,–
Nc1ccc(Nc2ccccc2)cc1,–,14.1 µM [quencher] (active)
Cc1cc2c(cc3c(SCc4cccc(Cl)c4)nnc(C)n32)o1,-16.2%,–
CCOC(=O)C1=C(C)NC(=O)NC1c1ccccc1 (centres undefined),-8.84%,–
COCCNC(=O)Nc1ccc2nc(-c3ccco3)c(-c3ccco3)nc2c1,–,8.91 µM [quencher] (active)
Oc1ccc(/C=N/N(Cc2ccccc2)c2ccccc2)cc1,–,15.8 µM [quencher] (active)
c1cnc(Nc2nc(-c3ccc4ccccc4c3)cs2)nc1,-6.05%,–
Cn1nnc2c(N3CCN(c4ccccc4)CC3)ncnc21,-2.02%,–
Cc1cc(OCC(=O)NCC2(N(C)C)CCCCC2)cc(C)c1Cl,-4.83%,–
CCCN1CCN(CCCNC(=O)c2ccc3nc(Cc4ccccc4)oc3c2)CC1,-2.06%,–
O=C(Nc1ccc(-c2csc(Nc3cccc(C(F)(F)F)c3)n2)cc1)c1cccc(C(F)(F)F)c1,–,5.01 µM [quencher] (active)
CCN(C(=O)CSc1nnc(C)n2c1cc1occc12)c1ccccc1,-11.2%,–
C/C(=N\Nc1cccc(C(=O)O)c1)c1ccc2c(c1)Nc1ccccc1S2,–,11.2 µM [quencher] (active)
CCCCCCC(=O)Nc1nc(C)c(-c2csc(Nc3cccc(OC)c3)n2)s1,–,8.91 µM [quencher] (active)
O=C(Cc1ccc(Cl)cc1)NCC(c1cccs1)S(=O)(=O)c1ccc(Cl)cc1 (centres undefined),-21.3%,–
COc1ccc2nc(Nc3nc4cc5c(cc4s3)OCCO5)sc2c1,–,7.08 µM [quencher] (active)
CCCn1c2ccccc2c2cnn(CC(=O)N(C)c3ccccc3CC)c(=O)c21,-16.4%,–
CC1(C)CN=C(N2CCN(c3ncnc4sc5c(c34)CCCC5)CC2)S1,2.38%,–
CCNc1nc(NCC)nc(N/N=C/c2ccc(O)c(OC)c2)n1,-22.5%,–
COC(=O)CSc1nccc(-c2cccs2)n1,0.872%,–
Oc1ccc2ccccc2c1C=Nc1ccccc1,-20.7%,–
